Data as given in PubChem BioAssay AID1578 (Sanford-Burnham Center for Chemical Genomics, 2009).
In all, about 290,000 compounds went through this assay and about 3,000 (1%) were called active. No stated cut-off is given here; in the data, active means inhibition mostly above about 36% (no sharp cut-off); inactive means mostly below about 34%. The list comes from a sample in which actives are over-represented; it also holds similar structures and randomly drawn compounds.

Experiment: NOD1 signaling inhibitors, primary screen, cell-based, luminescence, uHTS (AID 1578);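 further: HEK-293T reporter cells stimulated with the NOD1 agonist gamma-tri-DAP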
Conditions: NOD1-driven NF-kB luciferase reporter cells, at 4 µM, active compounds read high

inhibition, active:
CCOc1ccc(NC(=O)Nc2cccc(C(=O)O)c2)cc1 97.4%
CC(=O)c1c(CC(=O)O)[nH]n(-c2nc3ccccc3s2)c1=O 79.8%
Cc1ccc(CNc2nc(Cl)c(C#N)s2)cc1 63.4%
O=C1c2ccccc2C(=O)C2OC12 (centres undefined) 70.9%
O=C(/C=C/c1ccc([N+](=O)[O-])o1)NNC(=O)c1ccc(F)cc1 66.9%
CCN(CC)c1ccc(/C=N/NC(=O)Nc2nonc2N)cc1 58.7%
COc1ccc(CCNC(=O)c2ccccc2NC(=O)C2=C(C)OCCS2)c(OC)c1 51.1%
CC(=O)Nc1ccc(NC2=Nc3ccccc3N3C2=Nc2c(c(C)nn2-c2ccccc2)C3c2ccccc2)cc1 (centres undefined) 99%
O=C(NCc1ccccc1)C(=O)Nc1cccc(C(=O)O)c1 39.8%

inhibition, inactive:
COc1cc(C(=O)NC2CC(C)(C)Cc3c2cnn3-c2ccccc2)cc(OC)c1OC (centres undefined) -14.3%
CN1C(=O)C(C)(C)c2cc(S(=O)(=O)NCCc3ccc(Cl)cc3)ccc21 -14.4%
CC(C1CC1)N(Cc1ccccc1)C(=O)NC(=O)c1ccc(F)cc1 (centres undefined) -23.2%
Cc1ccc(C2N(c3cccc(Cl)c3)C(=O)N3CCCN23)cc1 (centres undefined) 4.2%
O=C(NCCNC(=O)c1ccco1)c1ccco1 5%
OC(CNc1ncnc2sccc12)c1ccccc1 (centres undefined) -2.4%
CN1Cc2c(N3CCOCC3)nc3sc(C#N)c(N)c3c2CC1(C)C -1.3%
N#CCCn1cc(/C=C/C(=O)O)c(-c2ccc(F)cc2)n1 -31.6%
Cc1[nH]c2ccccc2c1C(=O)C(=O)N(C)C1CCCCC1 -23.5%
COCCNC(=O)C(C)N1c2cccc3cccc(c23)S1(=O)=O (centres undefined) -37.7%
CC(C)(C)C1=NN(c2ccc([N+](=O)[O-])cc2)C(c2ccccc2)C1 (centres undefined) -37.3%
CCOC(=O)C1CCN(CC(O)COCc2ccc(Cl)cc2)CC1 (centres undefined) -12.3%
Oc1ccccc1N=Cc1c(O)ccc2oc3c(c12)CCCC3 -2.1%
CN1C2CCC1/C(=C\c1ccccc1F)C(=O)/C2=C/c1ccccc1F 34.2%
Cn1c(O)c(C2=c3ccccc3=NC2=O)[nH]c1=S 7.1%
COc1cc(NC(=O)CSc2nnc(-c3cc(C)on3)o2)cc(OC)c1 9.9%
COc1ccc(-c2nnc(SCC(=O)c3cc(C)n(Cc4cccs4)c3C)o2)cc1 -40.4%
CS(=O)(=O)c1nc(-c2ccccc2)cc(C(F)(F)F)n1 -5.3%
O=C(Cc1ccccc1)NCCc1cn2ccsc2n1 -3.8%
Cc1oc(-c2cccs2)nc1CS(=O)CC(=O)NCc1ccc2c(c1)OCO2 (centres undefined) 1.1%
Cc1sc2nc(SCC(=O)N(C)Cc3ccccc3)n(-c3ccccc3)c(=O)c2c1C 3.3%
Clc1cccc(-c2nc(-c3ccccn3)no2)c1 -17.2%
O=CN1CCN(C(=O)c2ccc(-c3nc4ccccc4s3)s2)CC1 -25.6%
Cc1cc(C(=O)NCCc2ccccc2)c2cc(F)ccc2n1 1.9%
Cc1nn(-c2ccccc2)nc1C(=O)NNC(=O)c1ccc(C(F)(F)F)cc1 -5.6%
COC(=O)C1=C(C)Nc2c(c(=O)n(C)c(=O)n2C)C1c1cccnc1 (centres undefined) -10.6%
CC(C)[C@@H]1COC(c2cccc(C3=N[C@H](C(C)C)CO3)n2)=N1 11.3%
Cc1sc(NC(=O)CSc2nc(O)cc(=O)[nH]2)nc1-c1ccccc1 -24.3%
COC(=O)c1cc(C)sc1NC(=O)CCCC(=O)O -19.8%
COc1cscc1C(N)=O 6.7%
CCOCCCNC(=O)NC(=O)CN1CCN(S(=O)(=O)c2ccc3c(c2)OCCO3)CC1 -47%
COC(=O)c1cc2sc(Cl)cc2n1CC(=O)Nc1cccc(SC)c1 1.3%
Cc1nc(SCn2nnc3ccccc3c2=O)nc(C)c1C -13.8%
CC[n+]1c(/C=C2\C=C(C)CC(C)(C)C2)sc2ccccc21 20.8%
O=C1c2cccc3cccc(c23)C(=O)N1Cc1ccccc1 -16.9%
COc1ccc(/C=N/Nc2nc(C(=O)O)cs2)cc1 -35.9%
COc1ccc(CNc2nc(Cl)c(C#N)s2)cc1 3.8%
Cc1occc1C(=O)Nc1ccc2c(c1)OCCO2 -15%
COc1ccccc1CNc1ncnc2cc(OC)c(OC)cc12 -12.1%
COc1cc(NC(=O)CN2CCN(c3ccccc3F)CC2)cc(OC)c1 -13.5%
